Sfp inh – Sfp phosphopantetheinyl transferase inhibition; Biochemical Sfp PPTase activity, qHTS; Potency, µM, for inactives: largest response in the series, negative = inhibition, usual class: inhibitors; 310,000 compounds, 3.5% hits;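 further: the enzyme is Sfp with the accession as filed and its product quenches rhodamine fluorescence; 0% = enzyme reaction without inhibitor and -100% = no enzyme wells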
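Fluorescence-quenching assay with 15 nM Sfp, 5 uM rhodamine-CoA and 12.5 uM BHQ-2-labelled ybbR peptide in pH 7.6 Hepes/MgCl2 buffer. Enzyme was pre-incubated with compound for 15 min at room temperature. Rate was taken from the 30-min fluorescence change (525/598 nm).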
G9a inh – blocks human histone lysine methyltransferase G9a. G9a H3K9 monomethylation, AlphaScreen, 2 h. Potency, µM (highest dose often 102 µM), inactives show top-dose activity, negative = inhibition, usual class: inhibitors. 350,000 compounds, 8.8% hits; further: on the % scale 0 is the no-effect control and ±100 the full control effect; nearly all actives have a fitted effect of over 75% in size
Target sequence (Q96KQ7 913-1193 limits assumed): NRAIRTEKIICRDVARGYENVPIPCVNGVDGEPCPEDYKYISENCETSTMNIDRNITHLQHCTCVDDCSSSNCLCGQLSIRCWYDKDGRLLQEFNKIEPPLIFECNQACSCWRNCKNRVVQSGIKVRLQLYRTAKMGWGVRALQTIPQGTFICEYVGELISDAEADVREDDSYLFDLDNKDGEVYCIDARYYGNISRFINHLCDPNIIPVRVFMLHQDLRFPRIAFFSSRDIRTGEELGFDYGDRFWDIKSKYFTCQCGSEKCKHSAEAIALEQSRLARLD
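Enzyme 20 nM + cpd, 15 min RT; add b-H3K9 pep 500 nM / SAM 20 uM; 2 h RT; anti-H3K9me1 Ab 0.5 ug/mL + SA donor / anti-rabbit acceptor beads 20 ug/mL each, 10 min; AlphaScreen read.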
BAZ2B block – BAZ2B (human) inhibition | AlphaScreen BAZ2B-H3K14Ac peptide displacement | 360,000 compounds, 4.4% hits | Potency, µM (highest dose often 114 µM), for the others: at the top dose activity change, negative = inhibition, actives largely listed as inhibitors; further: on the % scale 0 is the no-effect control and ±100 the full control effect; nearly all actives have a fitted effect of over 60% in size
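Complex of BAZ2B and biotin-H3K14Ac (50 nM apiece) forms over 30 min at RT, then faces library compounds up to 110 uM for another 30 min; AlphaScreen beads added, 20 min dark incubation, luminescence read.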
HP1b binding inh – blocks HP1-beta chromodomain binding to methylated histone tails; P83916; AlphaScreen HP1-beta / biotin-H3K9me3 peptide binding; Potency, µM (series often up to 114 µM), for inactives: at the highest dose activity change, negative = inhibition, actives largely listed as inhibitors; 390,000 compounds, 0.56% hits; further: nearly all actives have a fitted effect of over 70% in size
Target sequence (P83916 whole entry, looked up): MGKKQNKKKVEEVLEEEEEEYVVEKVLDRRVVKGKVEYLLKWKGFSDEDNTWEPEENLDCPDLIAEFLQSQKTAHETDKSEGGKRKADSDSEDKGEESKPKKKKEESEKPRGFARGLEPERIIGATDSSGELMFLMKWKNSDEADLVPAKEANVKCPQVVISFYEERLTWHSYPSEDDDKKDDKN
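AlphaScreen: HP1-beta (50 nM) preformed 30 min with biotin-H3(1-18)K9me3 peptide (50 nM) in PBS pH 7.4, 0.01% Tween-20. Compound added for 30 min at RT, then streptavidin donor/nickel chelate acceptor beads (10 ug/mL) for 30 min.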
JMJD2A Tudor – blocks the human JMJD2A Tudor domain | O75164 | AlphaScreen JMJD2A-Tudor / H3K4me3 peptide binding | Potency, µM (series often up to 114 µM), without a hit: at the highest dose activity change, negative = inhibition, usual class: inhibitors | 390,000 compounds, 4.4% hits | AID 504339; further: on the % scale 0 is the no-effect control and ±100 the full control effect; nearly all actives have a fitted effect of over 50% in size
* marks the source's active call; other numbers are inactive results; ? = inconclusive; · = no result given; [ ] = dose if it differs, or a comment. In the library only some 12% were active in any assay of this set; here they are far more common. The call rests on the fitted dose curve; in most records, active means well fitted curve in the direction sought with a large enough effect; inconclusive means small, poorly fitted or top-dose-only effect, or another doubt; inactive means no such curve, though single readings can be large; an effect the other way counts as inactive or inconclusive. Potency means the concentration at half of the fitted maximal effect.

SMILES	Sfp inh	G9a inh	BAZ2B block	HP1b binding inh	JMJD2A Tudor
CCN(CC)CCNC(=O)c1ccc(NC(=O)C2CC(=O)N(c3ccc4c(c3)OCCO4)C2)cc1 (centres undefined)	·	40µM*	0%	13%	-9%
O=C1c2cccnc2C(Nc2ccccc2Br)N1Cc1ccco1 (centres undefined)	56µM*	50µM*	-13%	9%	-20%
S=c1[nH]nc(-c2cccs2)n1Cc1ccccc1	2%	?	-33%	-30%	?
CCOC(=O)C1=C(C)NC(=O)NC1c1ccc(Br)s1 (centres undefined)	14%	-31%[59 µM]	-16%	11%	-22%
COc1ccc(-n2c(NN)nc3sc4c(c3c2=O)CCCC4)cc1	16%	50µM*	-3%	21%	-33%
CCOc1ccc(N(CC(=O)N/N=C/c2ccc(OC(C)C)cc2)S(C)(=O)=O)cc1	-3%	?	56µM*	1%	?
Cc1ccc(OCc2cc(C(=O)N3CC4C[C@@H]5CC3C[C@H](C4)C5)no2)cc1C	-6%	34%	7%	26%	-4%
CCOc1ccc(N2CC(C(=O)NCc3ccccc3)CC2=O)cc1 (centres undefined)	9%	8%	0%	30%	-9%
Cc1nc(C)c(CC(=O)N2CCc3c([nH]c4ccccc34)C2c2ccccn2)s1 (centres undefined)	-9%	·	?	0%	-35%
COc1cc(OC)cc(C(=O)NCC2CCCN(C(=O)c3oc(C)cc3C)C2)c1 (centres undefined)	18%	21%	-14%	23%	-14%
Cc1c(Cl)cccc1NC(=O)CNC(=O)c1ccc(F)cc1	-8%	-46%	-2%	18%	-6%
Cc1cccc(C(=O)NC(=S)Nc2ccc(N3CCOCC3)cc2)c1	-7%	7.9µM*	32µM*	?	?
COC(=O)c1c(=O)n(O)c2ccc(OC)cc2[n+]1[O-]	?	32µM*	?	15%	?
C#CCOCCOCCOCCNc1nc(N2CCOCC2)nc(N2CCN(C(=O)[C@H](Cc3ccc(O)cc3)n3cc([C@@H](N)CC(C)C)nn3)CC2)n1	10%	?	-24%	22%	-15%
CN(C(=O)c1ccno1)c1nnc(-c2ccccn2)s1	17%	?	50µM*	49%	?
CCc1ccc2c(c1)C1(NN=C(c3cccc4ccccc34)S1)C(=O)N2 (centres undefined)	-3%	?	20µM*	·	·
COC(=O)[C@@]1(Cc2ccc(F)cc2)[C@H]2c3cc(C(=O)N(C)C)n(Cc4nc5ccccc5[nH]4)c3C[C@H]2CN1C(=O)c1ccccc1	-4%	50µM*	?	-2%	?
O=C(N/N=C/c1ccc([N+](=O)[O-])o1)C(=O)Nc1ccc(C(=O)O)cc1	-11%	-9%	-2%	37%	0%
CC(=O)COC(=O)c1ccc2noc(-c3ccccc3)c2c1	2%	-5%	50µM*	8%	-32%
CCOC(=O)C1=C(CN2CCN(c3ccc(OC)cc3)CC2)NC(=O)NC1c1ccc(Cl)cc1 (centres undefined)	·	7.9µM*	·	?	13µM*
COC(=O)[C@H](CCSC)NC(=O)Nc1ccc(C)cc1C	16%	40%	-5%	30%	1%
COc1ccc2ccccc2c1C(=O)/C=C\c1ccoc1	7.9µM*	45µM*	28µM*	?	?
Cc1cc(C)c(C)c(OCC(=O)NCc2nc(-c3ccccc3)no2)c1	8%	-7%[59 µM]	4%	40%	0%
O=[N+]([O-])c1ccc(C[n+]2ccc(Cc3ccccc3)cc2)cc1	-15%	13µM*	-27%	32%	-8%
CC1CCCCN1C(=O)COC(=O)c1ccc2c(c1)C(=O)N(Cc1ccco1)C2=O (centres undefined)	·	8%[12.7 µM]	-32%	4%	-14%
SMILES	Sfp inh	G9a inh	BAZ2B block	HP1b binding inh	JMJD2A Tudor
CN(C)c1ccc(/C=c2\sc3n(c2=O)CCCN=3)cc1	-11%	3.2µM*	-34%	16%	-23%[11.4 µM]
COc1ccc(CCNC(=O)c2ccc3c(c2)N(Cc2cccc(C)c2)C(=O)c2ccccc2S3(=O)=O)cc1OC	·	-43%[59 µM]	?	17%	-24%
COc1ccccc1C(=O)Nc1ccc(N2CCCCC2)cc1	13%	50µM*	?	?	56µM*
O=[N+]([O-])c1ccc(Nc2nc(NC3CCCCC3)nc(N3CCCC3)n2)cc1	2%	11µM*	?	-4%	?
Cn1c(=O)cc(NCc2ccccc2)[nH]c1=O	1%	-26%[2.33 µM]	14%	53%	-18%
CCN(Cc1ccncc1)C(=O)c1cc(Br)cc(Br)c1O	11%	-42%	-19%	16%	-1%
COCCn1c(=NC(=O)CCS(=O)(=O)c2ccccc2)sc2ccccc21	·	·	·	25%	-19%
COc1ccc(-c2nnc(SCc3ccccc3F)o2)cc1	-19%	?	157%	198%	84%
Cc1cc(NC(=O)c2cc3nc(C4CC4)cc(C(F)(F)F)n3n2)no1	16%	4%[59 µM]	-1%	13%	-10%
COc1ccc2c(c1)CCN=C2Cc1ccc(OC)c(OC)c1	-5%	4µM*	-7%	20%	-20%
C=CC(=O)Nc1cccc(Oc2ncnc3[nH]cc(-c4cnc5ccccc5c4)c23)c1	·	·	·	22%	-11%
CCCCc1nc2ccccc2c(N)c1CCC (tested in a mixture with another compound)	9%	5%[59 µM]	-6%	27%	3%
CC(C)C1N=C2c3ccccc3N=C(SCC(=O)NCc3ccc(F)cc3)N2C1=O (centres undefined)	·	1%[59 µM]	-6%	30%	-6%
COc1ccc(S(=O)(=O)N2CCC(c3ccncc3)CC2)cc1OC	·	34%[59 µM]	-2%	2%	-13%
O=C(Nc1ccccc1)N1C2CCC1CC(O)(c1cccnc1)C2 (centres undefined)	-6%	-5%[59 µM]	-32%	44%	-22%
Cc1nc2cc(-c3ccccc3)[nH]n2c(=O)c1C	22%	17%	5%	40%	7%
Nc1nonc1-n1nnc(C(=O)N/N=C/c2ccc(Cl)cc2Cl)c1CN1CCCCC1	22%	35µM*	-5%	53%	-6%
Cc1cccc(NS(=O)(=O)c2ccc3[nH]c(=O)cc(C(=O)OC(C)C(=O)Nc4ccc([N+](=O)[O-])cc4)c3c2)c1 (centres undefined)	15%	45µM*	-36%	2%	?
C/C(=N\NC(=O)c1nnn(-c2nonc2N)c1CN(C)c1ccccc1)c1ccccc1O	2%	21%	2.2µM*	13%[57 µM]	14µM*
COc1ccccc1Nc1nn2c(=O)c3ccc(C(=O)NCc4cccnc4)cc3nc2s1	-21%	5%[59 µM]	56µM*	·	·
O=S(=O)(Nc1cccc(Cl)c1)c1ccc2oc(=S)[nH]c2c1	11%	25µM*	·	-15%	20µM*
O=[N+]([O-])c1ccccc1/C=C/c1ccc2ccccc2n1	-11%	·	?	-12%	40µM*
Cc1cc(/C=N/NC(N)=S)c(C)n1-c1cccc(Cl)c1	-3%	45µM*	?	?	?
Cc1ccc(S(=O)(=O)N2CCC(c3nnc(-c4cccc(C)c4)o3)CC2)cc1	·	3.5µM*	-16%	1%	-17%
